Laboratory results taken from PubChem BioAssay (Tox21).
Records with an inconclusive call do not appear. Activity calls are given as the source filed them. Calls come from the whole dose curve.

test: qHTS assay to identify small molecule agonists of the NFkB signaling pathway - cell viability counter screen (AID 1159515); conditions: NFkB-bla ME-180 viability, CellTiter-Glo luminescence, 5 h; series mostly up to 61 µM; activity, negative = cytotoxic: at the top concentration; note: nearly all actives have a fitted effect of over 55% in size
Description: National Center for Advancing Translational Sciences [NCATS]
NIH Chemical Genomics Center [NCGC]
U.S. Environmental Protection Agency [EPA]
National Institutes of Environmental Health Sciences [NIEHS]
National Toxicology Program [NTP]
U.S. Food and Drug Administration [FDA]
Transcription factors and their stimulated target gene expression play pivotal roles across many cellular processes including responses to environmental stimuli. Proper regulation of associated pathways is critical to maintain cell health and function. Constitutive activation of transcription factor pathways has been implicated in tumors as it may block cellular functions such as apoptosis and lead to invasion and metastasis. One important transcription factor that stimulates gene expression in response to cytokines, UV radiation, and other stimuli is nuclear factor-kappa B (NFkB). To measure activation of the NFkB pathway, the CellSensor NFkB-bla ME-180 cell line (Life Technologies, Carlsbad, CA) that stably expresses beta-lactamase reporter gene under the regulation of a NF-kB response element was used. This assay allows measurement of the NFkB pathway activity induced by compounds in a ME-180 cell line. This system quantitates NF-kB activity using a FRET-based assay system where beta-lactamase expression disrupts FRET, allowing for fluorescent measurement of activity. This cell line has been used to screen the Tox21 10K compound library and to identify compounds that induce the NFkB pathway activity. The cytotoxicity of the Tox21 compound library against the NFkB-bla ME-180 cell line was tested in parallel by measuring cell viability using the CellTiter-Glo assay in the same wells.
Tox21 Assay Protocol Summary:
NFkB-bla ME-180 cells were dispensed at 2,000 cells/6 uL of assay medium per well into black wall/clear-bottom 1536-well plates using a Multidrop Combi (ThermoFisher Scientific, Waltham, MA) dispenser. After the assay plates were incubated at 37 C and 5% CO2 for an overnight, 23 nL of compounds dissolved in DMSO, positive controls or DMSO only was transferred to the assay plate by a Pintool station (Kalypsys, San Diego, CA). The assay plates were incubated at 37 C and 5% CO2 for 5 hr. One uL of LiveBLAzer B/G FRET substrate (Life Technologies) was added using a Flying Reagent Dispenser (Aurora Discovery, San Diego, CA) and the plates were incubated at room temperature for 1.5 hr. Fluorescence intensity (405 nm excitation, 460 nm and 530 nm emissions) was measured using an Envision plate reader (PerkinElmer, Shelton, CT). For cytotoxicity, 3 ul/well of CellTiter-Glo reagent was added into the assay plates using an FRD. After 30 min incubation at room temperature, the luminescence intensity was measured using a ViewLux plate reader (PerkinElmer).
% is set by controls: 0 for no effect and ±100 for the full control effect.

Compound	activity, negative = cytotoxic
COc1ccc([C@@H]2Sc3ccccc3N(CCN(C)C)C(=O)[C@@H]2OC(C)=O)cc1	-25.9% (inactive)
Cn1c(=O)c2c(ncn2CC(O)CO)n(C)c1=O (stereo not given)	3.3% (inactive)
OC(CCN1CCCCC1)(c1ccccc1)C1CCCCC1 (stereo not given)	-7.51% (inactive)
O=C=NC1CCC(CC2CCC(N=C=O)CC2)CC1 (stereo not given)	-0.525% (inactive)
CC(O)C1CCCCC1 (stereo not given)	-1.78% (inactive)
N#Cc1cc2ccccc2c2ccccc12	4.99% [at 78.8 µM] (inactive)
Cc1cc(CC(=O)O)c(C)n1-c1ccc(Cl)cc1	-0.0232% (inactive)
C=C(C)C(=O)OCCOc1ccccc1	1.76% (inactive)
C=CC[N+]1([C@H]2C[C@H]3[C@@H]4CC[C@H]5C[C@H](OC(C)=O)[C@@H](N6CCCCC6)C[C@]5(C)[C@H]4CC[C@]3(C)[C@H]2OC(=O)CC)CCCCC1	7.68% (inactive)
CCOC(=O)[C@H](CCc1ccccc1)N[C@H]1CCc2ccccc2N(CC(=O)O)C1=O	-7.76% (inactive)
ClC(Cl)(Cl)c1ccc(C(Cl)(Cl)Cl)cc1	16.7% (inactive)
CN1CCN(C2=Nc3ccccc3Sc3ccc(Cl)cc32)CC1	-14% (inactive)
Nc1nc(N)c(-c2ccccc2)s1	-0.93% (inactive)
OCC1CC2CC1C1CCC(CO)C21 (stereo not given)	-4.83% (inactive)
Cc1cccc(OCCOc2cccc(C)c2)c1	-1.22% [at 78.8 µM] (inactive)
NC(=S)N/N=C/c1cccnc1	13.2% (inactive)
Cc1ccc(O)c([C@H](CCN(C(C)C)C(C)C)c2ccccc2)c1	-6.05% (inactive)
CCc1nn(C2CCCCC2)c2cc(C3(C#N)CCC(C(=O)O)CC3)ccc12 (stereo not given)	-0.628% (inactive)
S=C(S)NCCNC(=S)S	-1.77% (inactive)
CCCCOc1cc(C(=O)OCCN(CC)CC)ccc1N	-7.02% (inactive)

Compound	activity, negative = cytotoxic
NCCCN(CCO)CCO	6.43% (inactive)
CC(=O)N(O)CCCCCNC(=O)CCC(=O)N(O)CCCCCNC(=O)CCC(=O)N(O)CCCCCN	6.31% (inactive)
O=C(O)COC(=O)Cc1ccccc1Nc1c(Cl)cccc1Cl	1.75% (inactive)
CC(=O)/C(C)=C/C1C(C)=CCCC1(C)C (stereo not given)	-12.7% (inactive)
O=C(O)Cc1sc(-c2ccccc2)nc1-c1ccc(Cl)cc1	5.83% (inactive)
O=C(O)c1cccc(N(Cc2cccnc2)c2ccc(OC(F)F)c(OC(F)F)c2)c1	3.79% (inactive)
COc1ccccc1OC(=O)Oc1ccccc1OC	-5.96% (inactive)
CC(CN)CCCN (stereo not given)	14.5% (inactive)
Oc1ccc(O)c2c(O)cccc12	5.54% (inactive)
c1ccc(CNCc2ccccc2)cc1	-4.7% (inactive)
CCN(CC)CCOC(=O)C1(c2ccccc2)CCCC1	-0.772% (inactive)
O=C(C(=O)c1ccc(Br)cc1)c1ccc(Br)cc1	3.17% [at 28.5 µM] (inactive)
CC1=CC(=O)/C(=C(/C)O)C(=O)O1	1.21% (inactive)
O=C1Nc2cc(Cl)ccc2Oc2ccccc21	3.43% (inactive)
CCCCCCCCCC=O	8.13% (inactive)
COCCOCCOCCOCCOC	15.1% (inactive)
CC(=O)O[C@@H]1C(=O)O[C@@H]2[C@H]1OC(=O)[C@@H]2OC(C)=O	5.66% (inactive)
C[C@H](CCC(=O)O)[C@H]1CC[C@H]2[C@@H]3[C@H](O)C[C@@H]4C[C@H](O)CC[C@]4(C)[C@H]3CC[C@]12C	-2.04% (inactive)
CN(C)CCCNCCCN	9.22% (inactive)
CC1(C)CCC(C)(C)c2cc(NC(=O)c3ccc(C(=O)O)cc3)ccc21	7.97% (inactive)
